The full data set covers some 7,900 targets. This sample favours those with a hit. About 0.6% of all pairs of compound and target were hits. Unmarked numbers belong to inactive results.
What was measured:
Experiment in all cases: log2 fold change, soluble protein after heating vs DMSO (PISA); higher = thermal stabilisation; K562 cells, 10 uM, 30 min; active = over 0.2 and 3.5 SD of the protein, either way, in both replicates (recomputed)
[1] = compound: C1COCCN1CCN2C3=CC=CC=C3N=C2NC(=O)C4=CC(=CC=C4)[N+](=O)[O-] [IRAK-1-4 Inhibitor I]
In short: (§1)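 K562 cells at 2×10^6 cells/mL were treated with 10 μM compound for 30 min. Aliquots were heated for 3 min across 48°C-58°C, pooled, and extracted in PBS with 0.5% NP-40 at 4°C; soluble protein was the supernatant after 21,000xg for 90 min. Soluble protein was quantified by TMTpro 16plex LC-MS/MS with channel sums equalised, and reported as log2 fold change in thermal stability against DMSO controls, with values from duplicates.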

[2] = compound: C=CC(=O)N1CCC[C@@H](n2nc(-c3ccc(Oc4ccccc4)cc3)c3c(N)ncnc32)C1 [ibrutinib]
In short: as §1

[3] = compound: CC(=O)c1cnc2ccc(-c3cc(Cl)c(O)c(Cl)c3)nc2c1N[C@H]1CC[C@H](CN(C)C)CC1
In short: as §1

[4] = compound: CC(C)(C)Cn1c(N)nc2ccc(-c3[nH]c(C(C)(C)C)nc3-c3ccc(F)cc3)nc21 [ralimetinib]
In short: as §1

[5] = compound: CC(C)(O)CC(=O)NCCn1ccc2ncnc(Nc3ccc(Oc4cccc(C(F)(F)F)c4)c(Cl)c3)c21
In short: as §1

[6] = compound: CC(C)C1=C2N=C(C=C(N2N=C1)NCC3=CC=CC=C3)NCCCCCCN
In short: as §1

[7] = compound: CC(C)C[C@@H](C=O)NC(=O)[C@H](CC(C)C)NC(=O)[C@H](CC(C)C)NC(=O)OCc1ccccc1
In short: as §1

[8] = compound: CC(C)N(C[C@H]1O[C@@H](n2cnc3c(N)ncnc32)[C@H](O)[C@@H]1O)[C@H]1C[C@@H](CCc2nc3cc(C(C)(C)C)ccc3[nH]2)C1 [pinometostat]
In short: as §1

[9] = compound: CC1=C(C(CC(=O)N1)C2=CC=C(C=C2)C(F)(F)F)C(=O)NC3=C(C=C4C(=C3)C=NN4)F
In short: as §1

[10] = compound: CC1=C(C2=C(C=C1)C(=O)C3=CC=CC=C3N2CCCN)C
In short: as §1

UniProt Q14498, sequence (Q14498 whole entry, looked up): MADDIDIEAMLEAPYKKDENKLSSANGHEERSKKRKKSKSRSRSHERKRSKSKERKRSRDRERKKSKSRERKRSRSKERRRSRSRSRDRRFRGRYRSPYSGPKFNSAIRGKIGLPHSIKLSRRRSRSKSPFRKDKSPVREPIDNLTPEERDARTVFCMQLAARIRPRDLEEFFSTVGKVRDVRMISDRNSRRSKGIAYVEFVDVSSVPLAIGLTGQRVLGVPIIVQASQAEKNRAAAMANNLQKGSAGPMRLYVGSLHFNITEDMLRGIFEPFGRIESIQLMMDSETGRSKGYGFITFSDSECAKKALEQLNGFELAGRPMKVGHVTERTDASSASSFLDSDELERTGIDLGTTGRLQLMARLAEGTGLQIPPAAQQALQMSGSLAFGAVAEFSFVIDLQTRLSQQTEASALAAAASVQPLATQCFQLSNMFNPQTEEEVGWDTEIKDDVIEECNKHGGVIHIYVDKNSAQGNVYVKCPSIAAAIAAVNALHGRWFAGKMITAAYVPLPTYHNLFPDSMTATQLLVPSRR
UniProt Q8TC12, sequence (Q8TC12 whole entry, looked up): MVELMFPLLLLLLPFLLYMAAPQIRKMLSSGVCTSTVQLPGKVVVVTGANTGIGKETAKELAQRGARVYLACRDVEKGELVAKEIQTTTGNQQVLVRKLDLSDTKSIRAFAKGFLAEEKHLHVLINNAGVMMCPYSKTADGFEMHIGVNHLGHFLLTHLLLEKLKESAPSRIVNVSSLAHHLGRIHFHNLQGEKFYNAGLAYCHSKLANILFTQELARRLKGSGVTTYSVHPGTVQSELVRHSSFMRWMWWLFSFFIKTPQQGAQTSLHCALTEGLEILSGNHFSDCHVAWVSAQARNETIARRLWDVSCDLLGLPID
UniProt Q96DX4, sequence (Q96DX4 whole entry, looked up): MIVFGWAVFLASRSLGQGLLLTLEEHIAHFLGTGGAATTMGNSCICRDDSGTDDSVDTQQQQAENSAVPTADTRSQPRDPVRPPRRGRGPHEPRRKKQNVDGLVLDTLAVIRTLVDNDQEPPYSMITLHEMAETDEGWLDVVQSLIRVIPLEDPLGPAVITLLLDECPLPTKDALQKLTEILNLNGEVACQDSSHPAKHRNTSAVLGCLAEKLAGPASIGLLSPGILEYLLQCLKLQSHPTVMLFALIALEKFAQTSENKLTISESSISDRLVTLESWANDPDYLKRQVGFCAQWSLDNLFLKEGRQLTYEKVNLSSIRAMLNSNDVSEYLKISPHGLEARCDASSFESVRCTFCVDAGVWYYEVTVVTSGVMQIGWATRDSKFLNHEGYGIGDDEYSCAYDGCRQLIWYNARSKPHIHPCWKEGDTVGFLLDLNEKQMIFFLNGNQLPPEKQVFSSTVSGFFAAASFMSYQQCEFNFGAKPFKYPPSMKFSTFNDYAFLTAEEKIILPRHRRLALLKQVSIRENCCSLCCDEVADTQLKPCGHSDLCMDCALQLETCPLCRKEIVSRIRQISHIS
UniProt Q8WXD2, sequence (Q8WXD2 whole entry, looked up): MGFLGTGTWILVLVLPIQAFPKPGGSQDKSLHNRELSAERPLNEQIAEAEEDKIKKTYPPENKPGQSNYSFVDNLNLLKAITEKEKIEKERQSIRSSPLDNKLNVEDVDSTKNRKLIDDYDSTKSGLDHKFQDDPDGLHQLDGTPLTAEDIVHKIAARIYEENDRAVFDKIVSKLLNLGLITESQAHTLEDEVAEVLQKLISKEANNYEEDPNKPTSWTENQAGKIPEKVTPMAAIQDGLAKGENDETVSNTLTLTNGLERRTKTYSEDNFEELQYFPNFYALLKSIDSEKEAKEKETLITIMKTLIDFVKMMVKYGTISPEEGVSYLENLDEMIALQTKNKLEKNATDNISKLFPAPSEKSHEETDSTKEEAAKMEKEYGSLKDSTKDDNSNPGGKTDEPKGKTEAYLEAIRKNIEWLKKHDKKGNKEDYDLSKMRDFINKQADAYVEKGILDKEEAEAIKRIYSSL
UniProt P49792, sequence (P49792 whole entry, looked up): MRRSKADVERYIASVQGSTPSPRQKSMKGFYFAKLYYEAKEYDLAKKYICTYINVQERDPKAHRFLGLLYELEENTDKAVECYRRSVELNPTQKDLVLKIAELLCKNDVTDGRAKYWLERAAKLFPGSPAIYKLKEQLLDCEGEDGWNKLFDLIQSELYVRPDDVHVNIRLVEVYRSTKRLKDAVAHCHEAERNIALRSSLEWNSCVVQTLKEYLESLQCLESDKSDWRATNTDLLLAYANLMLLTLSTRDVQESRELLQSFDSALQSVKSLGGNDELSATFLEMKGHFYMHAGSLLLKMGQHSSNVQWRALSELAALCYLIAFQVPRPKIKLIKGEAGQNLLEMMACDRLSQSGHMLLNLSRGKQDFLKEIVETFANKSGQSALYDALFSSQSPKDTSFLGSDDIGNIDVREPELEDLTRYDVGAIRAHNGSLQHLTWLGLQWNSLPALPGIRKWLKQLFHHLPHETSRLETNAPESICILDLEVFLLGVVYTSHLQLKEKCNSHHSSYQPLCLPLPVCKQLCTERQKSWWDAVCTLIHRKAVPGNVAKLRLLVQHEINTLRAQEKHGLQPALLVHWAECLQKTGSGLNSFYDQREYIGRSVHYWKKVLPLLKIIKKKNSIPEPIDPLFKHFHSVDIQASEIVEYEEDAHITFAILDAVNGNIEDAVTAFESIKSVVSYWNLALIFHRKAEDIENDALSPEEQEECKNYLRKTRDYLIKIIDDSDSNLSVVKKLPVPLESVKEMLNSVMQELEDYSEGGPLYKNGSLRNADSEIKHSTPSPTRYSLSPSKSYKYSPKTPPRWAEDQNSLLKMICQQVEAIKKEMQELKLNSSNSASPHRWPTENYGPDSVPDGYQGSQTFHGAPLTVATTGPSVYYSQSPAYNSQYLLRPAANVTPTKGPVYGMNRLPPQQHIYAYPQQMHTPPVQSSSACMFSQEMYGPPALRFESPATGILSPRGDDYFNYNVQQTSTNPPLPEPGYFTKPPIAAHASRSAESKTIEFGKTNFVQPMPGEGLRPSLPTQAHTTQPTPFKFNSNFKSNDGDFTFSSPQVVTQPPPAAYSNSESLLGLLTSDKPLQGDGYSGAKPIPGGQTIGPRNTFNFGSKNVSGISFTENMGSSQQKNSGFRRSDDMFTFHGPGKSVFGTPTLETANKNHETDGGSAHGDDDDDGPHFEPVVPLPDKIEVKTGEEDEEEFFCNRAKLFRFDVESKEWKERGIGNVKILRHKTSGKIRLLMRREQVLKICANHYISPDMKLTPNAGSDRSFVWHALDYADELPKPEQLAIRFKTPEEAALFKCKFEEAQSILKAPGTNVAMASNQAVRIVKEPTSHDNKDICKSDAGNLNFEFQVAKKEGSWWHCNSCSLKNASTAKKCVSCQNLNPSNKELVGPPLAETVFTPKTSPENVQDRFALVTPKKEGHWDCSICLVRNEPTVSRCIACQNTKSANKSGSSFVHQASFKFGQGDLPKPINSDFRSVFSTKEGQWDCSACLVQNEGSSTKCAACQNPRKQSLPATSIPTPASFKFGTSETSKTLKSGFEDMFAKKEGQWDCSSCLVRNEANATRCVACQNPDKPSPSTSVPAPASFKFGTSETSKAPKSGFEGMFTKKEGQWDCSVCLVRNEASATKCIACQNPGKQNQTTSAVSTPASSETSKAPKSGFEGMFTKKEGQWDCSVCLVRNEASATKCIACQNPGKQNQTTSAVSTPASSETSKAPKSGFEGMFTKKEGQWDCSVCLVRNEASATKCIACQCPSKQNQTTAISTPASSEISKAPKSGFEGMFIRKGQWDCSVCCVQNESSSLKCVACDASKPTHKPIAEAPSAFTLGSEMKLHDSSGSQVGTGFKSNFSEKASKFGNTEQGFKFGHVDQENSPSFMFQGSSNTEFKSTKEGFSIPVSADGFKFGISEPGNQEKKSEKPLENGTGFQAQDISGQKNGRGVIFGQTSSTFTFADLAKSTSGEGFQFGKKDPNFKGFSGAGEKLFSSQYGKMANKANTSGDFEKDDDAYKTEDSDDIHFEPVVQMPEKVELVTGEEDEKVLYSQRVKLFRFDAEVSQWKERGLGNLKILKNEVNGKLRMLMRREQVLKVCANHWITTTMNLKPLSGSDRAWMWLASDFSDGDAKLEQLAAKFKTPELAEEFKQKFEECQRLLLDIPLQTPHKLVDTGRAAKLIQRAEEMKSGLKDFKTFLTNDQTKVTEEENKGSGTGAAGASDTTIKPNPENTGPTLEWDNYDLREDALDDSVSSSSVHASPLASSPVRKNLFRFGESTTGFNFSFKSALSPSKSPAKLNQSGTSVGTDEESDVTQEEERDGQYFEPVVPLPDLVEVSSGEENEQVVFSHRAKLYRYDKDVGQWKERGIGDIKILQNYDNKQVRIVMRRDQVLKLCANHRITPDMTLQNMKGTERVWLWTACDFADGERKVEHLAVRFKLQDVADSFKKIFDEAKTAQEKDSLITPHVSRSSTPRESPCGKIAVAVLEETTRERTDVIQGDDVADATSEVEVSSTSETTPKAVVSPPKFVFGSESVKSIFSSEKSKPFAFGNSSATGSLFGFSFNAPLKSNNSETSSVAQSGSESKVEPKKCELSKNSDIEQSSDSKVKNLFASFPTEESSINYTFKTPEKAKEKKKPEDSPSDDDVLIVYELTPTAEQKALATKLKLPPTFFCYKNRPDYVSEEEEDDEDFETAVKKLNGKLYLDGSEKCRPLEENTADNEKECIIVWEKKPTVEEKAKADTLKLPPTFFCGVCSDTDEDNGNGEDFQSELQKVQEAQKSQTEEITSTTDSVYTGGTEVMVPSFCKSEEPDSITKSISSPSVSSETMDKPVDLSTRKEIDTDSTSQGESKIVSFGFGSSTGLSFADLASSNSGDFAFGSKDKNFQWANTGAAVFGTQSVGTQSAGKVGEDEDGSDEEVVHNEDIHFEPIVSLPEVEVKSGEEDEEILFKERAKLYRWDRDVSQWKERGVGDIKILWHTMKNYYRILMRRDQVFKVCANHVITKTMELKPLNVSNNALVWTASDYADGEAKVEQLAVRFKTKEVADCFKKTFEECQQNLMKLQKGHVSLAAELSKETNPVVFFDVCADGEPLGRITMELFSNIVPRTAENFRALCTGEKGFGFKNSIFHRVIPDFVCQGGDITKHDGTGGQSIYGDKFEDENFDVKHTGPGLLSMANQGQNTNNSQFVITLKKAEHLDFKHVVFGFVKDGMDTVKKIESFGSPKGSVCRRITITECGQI

Row | Target | log2 fold change [1] | log2 fold change [2] | log2 fold change [3] | log2 fold change [4] | log2 fold change [5] | log2 fold change [6] | log2 fold change [7] | log2 fold change [8] | log2 fold change [9] | log2 fold change [10]
1 | RSPRY1 (UniProt Q96DX4) | 0.018 | 0.027 | 0.02 | -0.019 | -0.036 | 0 | 0.079 | -0.048 | 0.033 | -0.066
2 | RAB33B (UniProt Q9H082) | 0.072 | 0.016 | -0.019 | -0.092 | 0.027 | 0.113 | 0.112 | -0.015 | -0.011 | -0.002
3 | RANBP2 (UniProt P49792) | 0.024 | 0.035 | 0.081 | 0.022 | -0.043 | -0.136 | 0.024 | -0.017 | 0.169 | 0.076
4 | RPS4X (UniProt P62701) | -0.129 | 0.025 | 0.126 | 0.106 | 0.003 | -0.025 | 0.074 | 0.273 | 0.048 | -0.679 (active)
5 | RPS15 (UniProt P62841) | -0.114 | 0.11 | -0.042 | 0.076 | 0.103 | -0.043 | 0.11 | 0.088 | 0.071 | -0.574 (active)
6 | RPS5 (UniProt P46782) | -0.137 | 0.045 | 0.083 | 0.103 | 0 | -0.015 | -0.019 | 0.091 | 0.034 | -0.551 (active)
7 | RBM39 (UniProt Q14498) | -0.193 | 0 | -0.497 (active) | 0.044 | -0.028 | -0.267 | 0.043 | 0.042 | -0.022 | 0.104
8 | RUFY1 (UniProt Q96T51) | -0.019 | -0.002 | 0.101 | 0.034 | -0.092 | -0.182 | 0.011 | 0.083 | -0.003 | -0.014
9 | RSF1 (UniProt Q96T23) | -0.188 | -0.054 | 0.043 | 0.019 | -0.175 | -0.114 | -0.058 | -0.123 | 0.028 | -1.48 (active)
10 | RCC1 isoform 2 (UniProt P18754) | -0.026 | -0.04 | -0.14 | 0 | -0.16 | -0.094 | 0.041 | 0.023 | -0.08 | -0.899 (active)
11 | SGPL1 (UniProt O95470) | -0.05 | -0.018 | -0.045 | 0.159 | 0.017 | 0.06 | 0.002 | 0.1 | -0.025 | 0.146
12 | SCG3 (UniProt Q8WXD2) | -0.003 | 0.035 | -0.107 | 0.061 | 0.039 | 0.203 | 0.038 | -0.139 | 0.05 | -0.359
13 | RBM26 isoform 2 (UniProt Q5T8P6) | -0.086 | 0.032 | -0.179 | -0.021 | -0.16 | -0.295 | 0.024 | -0.022 | 0.014 | 0.06
14 | RDH11 (UniProt Q8TC12) | 0.032 | 0.067 | -0.145 | 0.059 | -0.126 | -0.74 (active) | 0.117 | 0.013 | -0.028 | 0.103
15 | RPS12 (UniProt P25398) | -0.063 | 0.036 | 0.051 | 0.043 | 0.003 | 0.036 | -0.024 | 0.024 | 0.095 | -0.314 (active)
